Laboratory results published in PubChem BioAssay (NCI).
The panel holds about 83,000 compounds, 20% with a hit somewhere; the sample as a whole holds those more often.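 Each cell line was grown in a 96-well plate and treated with one concentration of compound for 48 hours. Values below 10 were considered active.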 Calls of active or inactive are those of the source.

Test system: HL-60(TB) leukemia
Assay: NCI-60 one-dose screen, 48 h (100 = growth as untreated, 0 = no growth, -100 = all killed)
Details: 10 µM unless noted

| SMILES | growth |
| --- | --- |
| O=C(N/N=C/c1ccc(OC(F)F)c(OC2CCCC2)c1)c1cnn2c1NC(c1ccccc1)C2 (stereo not given) | 100% (inactive) |
| CCCCCCCCCCCCCCCCCCOc1ccc(CC(=O)OCC[N+](C)(C)C)cc1 | 2.32% (active) |
| CCCCN(CCCC)Cc1c(C)[nH]c2cc(OC)ccc2c1=O | 94.1% (inactive) |
| COC(=O)N/N=C/c1coc2ccc(Cl)cc2c1=O | 105% (inactive) |
| Cc1ccc(C(=O)Cc2ccccc2)c(O)c1 | 70.9% (inactive) |
| BrC(Br)(Br)c1cnc2ccccc2n1 | -38.1% (active) |
| O=C(Nc1ccc(F)cc1)c1cc([N+](=O)[O-])ccc1O | 59.6% (inactive) |
| CC1CCCCC[N+]12CCCC2 (stereo not given) | 102% (inactive) |
| OCCNc1ccccc1 | 100% (inactive) |
| O=C(Nc1ccccc1N1CCCC1=O)c1oc2ccc(F)cc2c1-c1cnn(-c2ccccc2)c1 | 84.8% [50 µM] (inactive) |
| COC(=O)c1nc(-c2ccccc2)oc1S(=O)(=O)n1nc(-c2ccccc2)cc1N | 58.9% (inactive) |
| Cc1ccccc1NC(=O)c1cc2ccccc2cc1O | 0.175% (active) |
| O=C(/C=C/c1cccc(Cl)c1)c1ccc(Nc2nc(Nc3ccc(F)cc3)nc(Nc3ccc(Cl)cc3)n2)cc1 | 52.8% (inactive) |
| O=C1/C(=C\C(Cl)=C/c2ccc([N+](=O)[O-])cc2)SC(=S)N1CCc1ccc(O)cc1 | 2.21% (active) |
| COC(=O)[C@]12CC[C@@H](C)[C@H](C)[C@@H]1C1=CC[C@@H]3[C@@]4(C)C[C@@H](O)[C@H](O)[C@@](C)(CO)[C@@H]4[C@H](O)C[C@@]3(C)[C@]1(C)CC2 | -27.4% (active) |
| O=C(NS(=O)(=O)c1ccccc1)n1cc(-c2ccncc2)c(-c2cc(O)cc(Cl)c2)n1 | 103% (inactive) |
| COc1ccc(/C=C(/C(=O)N2CCCCC2)c2cc(OC)c(OC)c(OC)c2)cc1 | -17.5% (active) |
| Cc1sc2nc3c4ccccc4c(NCCCN(C)C)nn3c(=O)c2c1C | -71% (active) |
| O=C(CC(C(=O)c1ccccc1)N1CCN(Cc2ccccc2)CC1)c1ccccc1 (stereo not given) | 28.5% (inactive) |
| Nc1nc2c(ncn2[C@@H]2O[C@H](CS)[C@@H](O)[C@H]2O)c(=O)[nH]1 | 101% (inactive) |

| SMILES | growth |
| --- | --- |
| C(=N\Nc1ncc(-c2cc3cc4c(cc3o2)OCO4)s1)/c1c[nH]c2ccccc12 | 2.27% (active) |
| c1c[nH]c(CNC2CCCCC2)c1 | 263% (inactive) |
| N=c1ccn2c(n1)OC1C(O)C(CO)OC12 (stereo not given) | 106% (inactive) |
| Nc1nc(-c2ccccc2)cs1 | 115% (inactive) |
| C=CCNC(=S)NNc1ccc([N+](=O)[O-])cn1 | 87.2% (inactive) |
| CCOC(=O)Nc1ccc(-c2ccc3c(c2)NC(=O)/C3=C\c2ccc[nH]2)cc1 | 98.5% (inactive) |
| O=S(=O)(Nc1ccc(OC(F)F)cc1)c1ccc(-c2cnc(C3CC3)o2)cc1 | 64.7% (inactive) |
| CCN(CC)CCn1c2ccc(OC)cc2c2sc3cc(O)ccc3c(=O)c21 | 31% (inactive) |
| CCOC(=O)COc1c(C)cc(SSc2cc(C)c(OCC(=O)OCC)c(C)c2)cc1C | 88.5% (inactive) |
| Cc1ccc(-c2csc(NC(=O)CSc3nc(-c4ccccc4)cc(=O)[nH]3)n2)cc1 | 49.4% (inactive) |
| CC(C)n1nc(C#Cc2cccc(NC(=O)c3cccc(C(F)(F)F)c3)c2)c2c(N)ncnc21 | -18.9% (active) |
| COc1cc(N2CCC(N(C)C)CC2)ccc1Nc1ncc(Cl)c(Nc2ccccc2P(C)(C)=O)n1 | 10% (inactive) |
| COc1ccc2c(c1)C(=O)c1c-2c(=O)n(CCCCCCC(=O)NO)c2ccccc12 | 12.7% (inactive) |
| CC1CCCCN1S(=O)(=O)c1ccc(CN=C=S)cc1 (stereo not given) | 75.9% (inactive) |
| Cc1nn(-c2ccc([N+](=O)[O-])cc2)c2ncnc(NCCc3ccccc3)c12 | 65.9% (inactive) |
| COc1ccc2c(CCc3ccc(Cl)cc3)c3[n+](cc2c1OC)CCc1cc2c(cc1-3)OCO2 | 10% (inactive) |
| Fc1cccc(-c2ccc3c(c2)C2(CCNCC2)CN3)c1 | 108% (inactive) |
| CCOC(=O)c1sc(-c2ccc(OS(=O)(=O)c3ccccc3[N+](=O)[O-])c(C=O)c2)nc1C | 73.3% (inactive) |
| CN(C)c1ccc(N=Nc2ccc3ccccc3c2)cc1 | 61.6% (inactive) |
| COC(=O)[C@]12CC[C@@H](C)[C@H](C)[C@@H]1C1=CC[C@@H]3[C@@]4(C)C(C=O)=C[C@@](C)(COS(C)(=O)=O)[C@@H]4C(=O)C[C@@]3(C)[C@]1(C)CC2 | 31.5% (inactive) |
